Source: PubChem BioAssay (NCATS)
Inconclusive results are not listed. Calls of active or inactive are those of the source. Unless noted, the call rests on the fitted dose curve. Residues, ends and D or L forms follow the SMILES beside them.

What was measured:
[1] = qHTS for Inhibitors of the Functional Ribonucleoprotein Complex (vRNP) of Lassa (LASV) Arenavirus: Viability assay - alamar blue signal for LASV Primary Screen (AID 1347083; calls by dose curve; tested in HEK293 reporter line; further: nearly all actives have a fitted effect of over 80% in size; on activity change, negative = reduced viability: series mostly up to about 57 µM)
[2] = qHTS for Inhibitors of the Functional Ribonucleoprotein Complex (vRNP) of Lymphocytic Choriomeningitis Arenaviruses (LCMV): Viability assay - alamar blue signal for LCMV Primary Screen (AID 1347085; calls by dose curve; tested in HEK293 reporter line; further: nearly all actives have a fitted effect of over 80% in size; on activity change, negative = lower viability: series mostly up to about 57 µM)
[3] = molecular target: Nucleoprotein (Lymphocytic choriomeningitis virus (strain Armstrong)) (UniProt P09992); assay: qHTS for Inhibitors of the Functional Ribonucleoprotein Complex (vRNP) of Lymphocytic Choriomeningitis Arenaviruses (LCMV): LCMV Primary Screen - GLuc reporter signal (AID 1347086); further: nearly all actives have a fitted effect of over 70% in size; on activity change, negative = inhibition: series mostly up to about 57 µM
Chain of Nucleoprotein (Lymphocytic choriomeningitis virus (strain Armstrong)) (P09992 whole entry, looked up): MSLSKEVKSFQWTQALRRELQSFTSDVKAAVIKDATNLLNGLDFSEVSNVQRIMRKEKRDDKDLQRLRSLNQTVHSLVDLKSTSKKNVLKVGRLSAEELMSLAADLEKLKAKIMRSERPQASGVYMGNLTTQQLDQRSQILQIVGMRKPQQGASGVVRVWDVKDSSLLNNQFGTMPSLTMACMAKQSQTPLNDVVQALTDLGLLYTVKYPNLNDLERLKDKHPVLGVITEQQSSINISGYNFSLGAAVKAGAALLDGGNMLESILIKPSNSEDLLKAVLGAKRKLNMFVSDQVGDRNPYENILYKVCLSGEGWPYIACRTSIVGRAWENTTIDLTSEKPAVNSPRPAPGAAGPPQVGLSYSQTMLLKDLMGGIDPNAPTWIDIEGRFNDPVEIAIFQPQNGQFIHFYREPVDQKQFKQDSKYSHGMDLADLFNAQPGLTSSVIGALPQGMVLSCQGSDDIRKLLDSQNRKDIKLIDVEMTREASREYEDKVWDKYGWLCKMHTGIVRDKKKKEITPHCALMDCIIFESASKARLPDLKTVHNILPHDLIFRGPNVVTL
On the % scale 0 is the no-effect control and ±100 the full control effect; potency means the concentration at half of the fitted maximal effect.

C[C@@H]1CN(c2c(F)c(F)c3c(=O)c(C(=O)O)cn(C4CC4)c3c2F)C[C@H](C)N1
inactive: Potency [1] | Potency [2] | Potency [3]

COc1c2occc2cc2ccc(=O)oc12
inactive: Potency [1] | Potency [2] | Potency [3]

Cc1cc2nc3c(=O)[nH]c(=O)nc-3n(C[C@H](O)[C@H](O)[C@H](O)CO)c2cc1C
inactive: Potency [1] | Potency [2] | Potency [3]

CCC(C(=O)OCCN(CC)CC)c1ccccc1 (stereo unspecified)
inactive: Potency [1] | Potency [2] | Potency [3]

NC(=O)NC(=O)Cc1ccccc1
inactive: Potency [1] | Potency [2] | Potency [3]

CC(C)C[C@H]1C(=O)N2CCC[C@H]2[C@]2(O)O[C@](NC(=O)[C@@H]3C=C4c5cccc6[nH]c(Br)c(c56)C[C@H]4N(C)C3)(C(C)C)C(=O)N12
inactive: Potency [1] | Potency [2] | Potency [3]

CC(=O)OCC(=O)[C@@]1(O)CC[C@H]2[C@@H]3CCC4=CC(=O)CC[C@]4(C)[C@H]3C(=O)C[C@@]21C
inactive: Potency [1] | Potency [2] | Potency [3]

CC(C)(C)NCC(O)c1cc(O)cc(O)c1 (stereo unspecified)
inactive: Potency [1] | Potency [2] | Potency [3]

NC(=O)n1c(O)c(C(=O)c2cccs2)c2cc(Cl)ccc21
inactive: Potency [1] | Potency [2] | Potency [3]

O=S(=O)(O)c1ccc(O)cc1
inactive: Potency [1] | Potency [2] | Potency [3]

COC(=O)/C=C(/C)N
inactive: Potency [1] | Potency [2] | Potency [3]

CCOC(=O)NNc1ccc(N(CC)CC(C)O)nn1 (stereo unspecified)
inactive: Potency [1] | Potency [2] | Potency [3]

Nc1ccc(S(=O)(=O)NCc2ccccc2)cc1
inactive: Potency [1] | Potency [2] | Potency [3]

CC(=O)N(CC(O)CO)c1c(I)c(C(=O)NCC(O)CO)c(I)c(C(=O)NCC(O)CO)c1I (stereo unspecified)
inactive: Potency [1] | Potency [2] | Potency [3]

CC(C)(C)NC[C@H](O)COc1nsnc1N1CCOCC1
inactive: Potency [1] | Potency [2] | Potency [3]

Cc1cc(O)cc2c1O[C@](C)(CCC[C@H](C)CCC[C@H](C)CCCC(C)C)CC2
inactive: Potency [1] | Potency [2] | Potency [3]

CCn1cc(C(=O)O)c(=O)c2cnc(N3CCCC3)nc21
inactive: activity change, negative = reduced viability [1] 9.34% [at 11.5 µM] | activity change, negative = lower viability [2] 6.9% [at 11.5 µM] | activity change, negative = inhibition [3] 14.6% [at 11.5 µM]

CC(=O)c1ccc(OCC(=O)N2CCCCC2)cc1
inactive: Potency [1] | Potency [2] | Potency [3]

CC(=O)NCc1c(I)c(NC(C)=O)c(I)c(C(=O)O)c1I
inactive: Potency [1] | Potency [2] | Potency [3]

CC1(C)O[C@@H]2C[C@H]3[C@@H]4CCC5=CC(=O)C=C[C@]5(C)[C@@]4(F)[C@@H](O)C[C@]3(C)[C@]2(C(=O)CO)O1
inactive: Potency [1] | Potency [2] | Potency [3]

NC(=O)NC1N=C([O][Al])NC1=O (stereo unspecified)
inactive: Potency [1] | Potency [2] | Potency [3]

CCCCOC(=O)c1ccc(O)cc1
inactive: Potency [1] | Potency [2] | Potency [3]

O=c1[nH]c(=O)n([C@H]2CCCO2)cc1F
inactive: Potency [1] | Potency [2] | Potency [3]

NS(=O)(=O)c1cc2c(cc1Cl)NC(CC1CCCC1)NS2(=O)=O (stereo unspecified)
inactive: Potency [1] | Potency [2] | Potency [3]

O=C(O)c1cc(=O)c2c(OCC(O)COc3cccc4oc(C(=O)O)cc(=O)c34)cccc2o1
inactive: Potency [1] | Potency [2] | Potency [3]

CCS(=O)(=O)CCn1c([N+](=O)[O-])cnc1C
inactive: Potency [1] | Potency [2] | Potency [3]

Cn1c(=O)c2c(ncn2CC(=O)O)n(C)c1=O
inactive: Potency [1] | Potency [2] | Potency [3]

COc1ccc(C(=O)c2ccccc2)c(O)c1
inactive: Potency [1] | Potency [2] | Potency [3]

CN1C(C(=O)Nc2ccccn2)=C(O)c2ccccc2S1(=O)=O
inactive: Potency [1] | Potency [2] | Potency [3]

CC1(COc2ccc(CC3SC(=O)NC3=O)cc2)CCCCC1 (stereo unspecified)
inactive: Potency [1] | Potency [2] | Potency [3]

COc1ccc2cc([C@H](C)C(=O)O)ccc2c1
inactive: Potency [1] | Potency [2] | Potency [3]

Cc1ccc(C(=O)C(C)CN2CCCCC2)cc1 (stereo unspecified)
inactive: Potency [1] | Potency [2] | Potency [3]

CC(C)(C)CC(C)(C)c1ccc(O)c(-n2nc3ccccc3n2)c1
inactive: Potency [1] | Potency [2] | Potency [3]

Cc1onc(-c2ccccc2)c1-c1ccc(S(N)(=O)=O)cc1
inactive: Potency [1] | Potency [2] | Potency [3]

Cc1nc(-c2ccc(Cl)cc2)oc1COC(C)(C)C(=O)O
inactive: Potency [1] | Potency [2] | Potency [3]

Clc1cccc(Cl)c1NC1=NCCN1
inactive: Potency [1] | Potency [2] | Potency [3]

COc1ccc2c(c1)CCCC2=O
inactive: Potency [1] | Potency [2] | Potency [3]

O=P(O)(O)OCC(O)CO (stereo unspecified)
inactive: Potency [1] | Potency [2] | Potency [3]

Cc1ccccc1N1CCN(CCc2nnc3n2CCCC3)CC1
inactive: Potency [1] | Potency [2] | Potency [3]

CN1CCN(N)CC1
inactive: Potency [1] | Potency [2] | Potency [3]

Cc1ccc(S(=O)(=O)NC(=O)NC2CCCCCCC2)cc1
inactive: Potency [1] | Potency [2] | Potency [3]

O=C1c2c(O)cccc2Cc2cccc(O)c21
inactive: Potency [1] | Potency [2] | Potency [3]

CCCOC(=O)c1ccccc1
inactive: Potency [1] | Potency [2] | Potency [3]

O=C(O)[C@@H]1CSCN1
inactive: Potency [1] | Potency [2] | Potency [3]

CC[N+](CC)(CCNC(=O)C(=O)NCC[N+](CC)(CC)Cc1ccccc1Cl)Cc1ccccc1Cl
inactive: Potency [1] | Potency [2] | Potency [3]

COc1ccc(C(=O)N2CCN(CC(=O)N3CCOCC3)CC2)cc1
inactive: Potency [1] | Potency [2] | Potency [3]

C=CCN1C[C@H](C(=O)N(CCCN(C)C)C(=O)NCC)C[C@@H]2c3cccc4[nH]cc(c34)C[C@H]21
inactive: Potency [1] | Potency [2] | Potency [3]

CCOC(=O)[C@H](CCc1ccccc1)N[C@@H](C)C(=O)N1[C@H](C(=O)O)C[C@H]2CCCC[C@@H]21
inactive: Potency [1] | Potency [2] | Potency [3]

C[C@](N)(Cc1ccc(O)cc1)C(=O)O
inactive: Potency [1] | Potency [2] | Potency [3]

O=C1CC[C@@H](C(=O)O)N1
inactive: Potency [1] | Potency [2] | Potency [3]

NCCNCCNCCNCCN
inactive: activity change, negative = reduced viability [1] 1.27% [at 11.5 µM] | activity change, negative = lower viability [2] 2.19% [at 11.5 µM] | activity change, negative = inhibition [3] -1.94% [at 11.5 µM]

OCc1ccc(Cl)cc1Cl
inactive: Potency [1] | Potency [2] | Potency [3]

C[C@H](NC(CCc1ccccc1)C(=O)O)C(=O)N1CCC[C@H]1C(=O)O (stereo partly specified)
inactive: Potency [1] | Potency [2] | Potency [3]

CC(COc1ccccc1)NN (stereo unspecified)
inactive: Potency [1] | Potency [2] | Potency [3]

CC(=O)CC/C=C(\C)CC/C=C(\C)CC/C=C(\C)CCC=C(C)C
inactive: Potency [1] | Potency [2] | Potency [3]

CC(=O)c1ccc(S(=O)(=O)NC(=O)NC2CCCCC2)cc1
inactive: Potency [1] | Potency [2] | Potency [3]

CCCCC(CC)COC(=O)c1ccccc1O (stereo unspecified)
inactive: Potency [1] | Potency [2] | Potency [3]

Cc1cc(O)c2c(O)c3c(O)cccc3cc2c1
inactive: Potency [1] | Potency [2] | Potency [3]

N[C@@H](CCC(=O)N[C@@H](CS)C(=O)NCC(=O)O)C(=O)O
inactive: Potency [1] | Potency [2] | Potency [3]

c1ccc2sc(SN3CCOCC3)nc2c1
inactive: Potency [1] | Potency [2] | Potency [3]

COCCOC(=O)C1=C(C)NC(C)=C(C(=O)OC(C)C)C1c1cccc([N+](=O)[O-])c1 (stereo unspecified)
inactive: Potency [1] | Potency [2] | Potency [3]

CC(=O)Nc1c(I)c(NC(C)=O)c(I)c(C(=O)O)c1I
inactive: Potency [1] | Potency [2] | Potency [3]

Cc1ccc(C(C)C)cc2c(C)ccc1-2
inactive: Potency [1] | Potency [2] | Potency [3]

NS(=O)(=O)c1ccc(Cl)c(S(N)(=O)=O)c1
inactive: Potency [1] | Potency [2] | Potency [3]

NS(=O)(=O)c1cc2c(cc1Cl)NC(C(Cl)Cl)NS2(=O)=O (stereo unspecified)
inactive: Potency [1] | Potency [2] | Potency [3]

CCC(C)(CN(C)C)OC(=O)c1ccccc1 (stereo unspecified)
inactive: Potency [1] | Potency [2] | Potency [3]

Cc1cc(-n2nc3ccc(Cl)cc3n2)c(O)c(C(C)(C)C)c1
inactive: Potency [1] | Potency [2] | Potency [3]

Cc1cccc(C)c1NC(=O)CN1CCCCCC1
inactive: Potency [1] | Potency [2] | Potency [3]

COc1cccc2c1C(=O)c1c(O)c3c(c(O)c1C2=O)C[C@@](O)(C(=O)CO)C[C@@H]3O[C@H]1C[C@H](N)[C@@H](O)[C@H](C)O1
active: Potency [1] 1.09 µM | Potency [2] 1.09 µM | Potency [3] 1.37 µM

O=C(c1ccccc1)C(O)c1ccccc1 (stereo unspecified)
inactive: Potency [1] | Potency [2] | Potency [3]

CC12CCC(CC1)C(C)(C)O2
inactive: Potency [1] | Potency [2] | Potency [3]

COC(=O)[C@H](Cc1ccccc1)NC(=O)[C@@H](N)CC(=O)O (H-Asp-Phe-OMe)
inactive: Potency [1] | Potency [2] | Potency [3]

O=C1NCC2(CCN(CCc3ccccc3)CC2)O1
inactive: Potency [1] | Potency [2] | Potency [3]

CC(C)C(=O)Nc1cccc(C(F)(F)F)c1
inactive: Potency [1] | Potency [2] | Potency [3]

CCCCCCCC/C=C\CCCCCCCC(=O)NCc1ccc(O)c(OC)c1
inactive: Potency [1] | Potency [2] | Potency [3]

COc1c2occc2c(OC)c2c(=O)cc(C)oc12
inactive: Potency [1] | Potency [2] | Potency [3]

COP(=O)(OC)OC(c1ccc(Cl)cc1)P(=O)(OC)OC (stereo unspecified)
inactive: Potency [1] | Potency [2] | Potency [3]

COc1cc(C(=O)OC(COCCC(C)C)CN2CCOCC2)cc(OC)c1OC (stereo unspecified)
inactive: Potency [1] | Potency [2] | Potency [3]

CC1(C)OC[C@@H]2O[C@@]3(C(=O)O)OC(C)(C)O[C@H]3[C@@H]2O1
inactive: Potency [1] | Potency [2] | Potency [3]

CCOC(=O)/C=C(C)/C=C/C=C(C)/C=C/c1c(C)cc(OC)c(C)c1C
inactive: Potency [1] | Potency [2] | Potency [3]

CC(O)(P(=O)(O)O)P(=O)(O)O
inactive: Potency [1] | Potency [2] | Potency [3]

CC(C)NCC(O)c1ccc(NS(C)(=O)=O)cc1 (stereo unspecified)
inactive: Potency [1] | Potency [2] | Potency [3]

CC1CCc2c(N3CCC(O)CC3)c(F)cc3c(=O)c(C(=O)O)cn1c23 (stereo unspecified)
inactive: Potency [1] | Potency [2] | Potency [3]

Cc1ncc(CO)c(CN)c1O
inactive: Potency [1] | Potency [2] | Potency [3]

O=C(OOC(=O)c1ccccc1)c1ccccc1
inactive: Potency [1] | Potency [2] | Potency [3]

Cc1c(C(C)C)c(=O)n(-c2ccccc2)n1C
inactive: Potency [1] | Potency [2] | Potency [3]

CCOC(=O)C(O)c1ccccc1 (stereo unspecified)
inactive: Potency [1] | Potency [2] | Potency [3]
